Assay results reported in PubChem BioAssay (NCI).
About 83,000 compounds went through this panel and 20% of them were active in at least one assay; those are over-represented in the sample as a whole.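 For each line, cells grew in 96-well plates with the test compound present at a single concentration for 48 hours.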 A number with no mark means an inactive call. Calls of active or inactive are those of the source. The calls were made as follows: active = growth percent below 10; inactive = the rest.

Legend:
Assay in all cases: NCI-60 one-dose screen, 48 h (100 = growth as untreated, 0 = no growth, -100 = all killed)
[1] = test system: SK-MEL-2 melanoma; conditions: 10 µM
[2] = test system: EKVX NSCLC; conditions: 10 µM unless noted
[3] = test system: SN12C renal; conditions: 10 µM unless noted
[4] = test system: UO-31 renal; conditions: 10 µM unless noted
[5] = test system: TK-10 renal; conditions: 10 µM unless noted
[6] = test system: ACHN renal; conditions: 10 µM unless noted
[7] = test system: A498 renal; conditions: 10 µM unless noted
[8] = test system: CCRF-CEM leukemia; conditions: 10 µM unless noted
[9] = test system: MOLT-4 leukemia; conditions: 10 µM unless noted

Row | Compound | growth [1] | growth [2] [%] | growth [3] | growth [4] | growth [5] | growth [6] | growth [7] | growth [8] | growth [9]
1 | CCOC(=O)Sc1ncnc2nc[nH]c12 | 27.9% | 97.9 | 82.4% | 41% | 23.2% | 70% | 84% | 13.5% | 4.03% (active)
2 | Nc1nc(=S)c2ncn(C3OC(COC(=O)c4ccc(Cl)cc4)C(OC(=O)c4ccc(Cl)cc4)C3OC(=O)c3ccc(Cl)cc3)c2[nH]1 (stereo unspecified) | 94.5% | 71.4 | 92.7% | 79.4% | 91.3% | 98.2% | 75% | 12.7% | 65.1%
3 | C=CC[n+]1c(/C=C2\Sc3ccccc3N2C)sc(-c2ccccc2)c1-c1ccccc1 | -15.5% (active) | 16.5 | 8.01% (active) | 6.58% (active) | -6.28% (active) | 8.86% (active) | 7.29% (active) | 23.2% | -4.71% (active)
4 | CCOC(=O)C1=C(C)NC(=O)NC1c1cc(=O)oc2ccc(C)cc12 (stereo unspecified) | 95.6% | 95.2 | 101% | 93.1% | 97.1% | 114% | 104% | 101% | 99.1%
5 | Cc1cc(N2CCCC2)nc(N(CCCNc2ccnc3cc(Cl)ccc23)Cc2ccc3c(c2)OCO3)n1 | -50.7% (active) | 35.9 | 29.3% | -24.5% (active) | -12.6% (active) | -10.7% (active) | 13.6% | 1% (active) | -15.4% (active)
6 | COc1cc(OC)c(C(=O)/C=C/c2cc3c(cc2OCc2ccccc2)OC(C)(C)CC3)cc1CC=C(C)C | 82.3% | 61.1 | 47.6% | 51.4% | 81.7% | 68.2% | 98.9% |  | -0.0389% (active)
7 | CC1CCC(n2cnc3c(Cl)ncnc32)O1 (stereo unspecified) | 109% | 94.5 | 110% | 96.4% | 88% | 104% | 124% | 85.8% | 113%
8 | CCN(CC)C(=O)C[N+](C)(C)CCOC(c1ccccc1)c1ccccc1 | 103% | 100 | 106% | 93.4% | 98.2% | 111% | 114% | 112% | 103%
